This is a sample that favours compounds with a hit; in the whole collection about 3.6% have one here.
Pf apPOL inh = Pf-apPOL DNA polymerase inhibition. Recombinant Pf-apPOL, molecular beacon fluorescence, 1.5 h. inhibition, % at 10 µM. actives 0.25% (n = 210,000)
mHTT-CaM PPI inh = disrupts binding of mutant huntingtin to calmodulin | AlphaScreen His-mHTT/GST-CaM binding, luminescence | inhibition, % at 15 µM | AID 1671202 | P42858 | actives 3.6% (n = 190,000);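 further: 0% = both proteins with DMSO and 100% = one protein alone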
An asterisk follows results filed as active; ! = repeats disagree. No stated cut-off is given here; in the data, active means inhibition above about 50%; inactive means the rest.

Screening CCOc1ccc(-c2csc(NC(=O)c3cncc(Br)c3)n2)cc1 returned Pf apPOL inh -6 and mHTT-CaM PPI inh 1.
`COCCCNC(=O)c1cccc2c1CCN2C(=O)Nc1cccc(C)c1` gave Pf apPOL inh 6 and mHTT-CaM PPI inh 6.
`N#Cc1nc(-c2cccs2)oc1N1CCN(C(=O)c2ccco2)CC1` gave Pf apPOL inh -2 and mHTT-CaM PPI inh -2.
Screening Cc1ccc(C(=O)/C=C/C=C/C=C/N(C)C)o1 returned Pf apPOL inh -4 and mHTT-CaM PPI inh 74*.
For COc1ccc(OC)c(CN2CCc3nc(N4CCN(c5ncccn5)CC4)ncc3C2)c1 the results were Pf apPOL inh 0 and mHTT-CaM PPI inh 99*.
`CC(C)(C)c1cc(Cl)c(O)c(N=Cc2cc3c(cc2[N+](=O)[O-])OCO3)c1` gave Pf apPOL inh 1 and mHTT-CaM PPI inh 85*.
Screening CCN(CC)c1ccc(N=C2C(=O)Nc3ccccc32)cc1 returned Pf apPOL inh -39 and mHTT-CaM PPI inh 100*.
Screening Cc1ccc(C)c(Cc2c(C)nc3c(C(=O)NC4CC4)cnn3c2C)c1 returned Pf apPOL inh -6 and mHTT-CaM PPI inh 53*.
For O=[N+]([O-])c1cc(C=Nc2ccccc2I)ccc1Br the results were Pf apPOL inh -2 and mHTT-CaM PPI inh 10.
For COc1ccc(CN=Cc2[nH]c3ccc(Br)c(Cl)c3c2O)cc1 the results were Pf apPOL inh 5 and mHTT-CaM PPI inh 69*.
`CC1=C(C#N)C(=O)N(CC(C)O)C(=O)/C1=C\c1ccc(-c2ccc(Cl)cc2)o1` (configuration not stated) gave Pf apPOL inh -13 and mHTT-CaM PPI inh 22.
Screening c1ccc(-n2ncc3c(NCc4cccs4)ncnc32)cc1 returned Pf apPOL inh -2 and mHTT-CaM PPI inh 1.
`N#CC1=C(N)C(C#N)(C#N)C(c2cccnc2)C2CCCC=C12` (configuration not stated) gave Pf apPOL inh 7 and mHTT-CaM PPI inh 5.
`COCC(=O)Nc1cc(Cl)cc(Cl)c1` gave Pf apPOL inh 1 and mHTT-CaM PPI inh -7.
Screening Cc1nc2c(C(=O)NCCc3ccccc3)c[nH]n2c(=O)c1Cl returned Pf apPOL inh -9 and mHTT-CaM PPI inh 16.
O=C(c1ccc(I)o1)N1CCN(c2ccc(F)cc2)CC1 was read as Pf apPOL inh 6 and mHTT-CaM PPI inh -2.
Cc1ccsc1/C=C1\SC(c2ccccc2)=NC1=O was read as Pf apPOL inh -2 and mHTT-CaM PPI inh 41.
For N#Cc1c(C#N)c(-c2cccc([N+](=O)[O-])c2)n(-c2ccccc2)c1N the results were Pf apPOL inh 1 and mHTT-CaM PPI inh 12.
Screening COc1ccc(NC(=O)CN(c2ccc(Cl)cc2C)S(C)(=O)=O)c(OC)c1 returned Pf apPOL inh -6 and mHTT-CaM PPI inh 6.
`Cc1ccc(N2C(=O)CSC2c2ccc(Cl)cc2)cc1F` (configuration not stated) gave Pf apPOL inh 4 and mHTT-CaM PPI inh -16.
`Cc1sc(-c2ccn[nH]2)cc1NC(=O)C1CCCCC1` gave Pf apPOL inh -3 and mHTT-CaM PPI inh -4.
Screening CN(C)CCCNC(=O)C1CCN(c2nc3ccc(-c4ccc(F)cc4)nc3s2)CC1 returned Pf apPOL inh -10 and mHTT-CaM PPI inh 12.
Screening O=C(CN1CCC2(CC1)N=C(c1ccc(F)cc1)C(=O)N2)Nc1ccccc1 returned Pf apPOL inh -5 and mHTT-CaM PPI inh -5.
For C=C1CCN([C@@H](CC(C)C)C(=O)NCCCc2ccccc2)S(=O)(=O)c2ccccc21 the results were Pf apPOL inh -1 and mHTT-CaM PPI inh 65*.
`O=C(NC1CCCCC1)c1ccc(N2CCC3(CC2)OCCO3)c([N+](=O)[O-])c1` gave Pf apPOL inh -8 and mHTT-CaM PPI inh 27.
Screening CC(=O)Nc1nc(C)c(-c2csc(Nc3ccc(C(=O)O)cc3)n2)s1 returned Pf apPOL inh -7 and mHTT-CaM PPI inh 5.
For O=C(c1ccc2c(c1)OCO2)n1cccn1 the results were Pf apPOL inh 66* and mHTT-CaM PPI inh -1.
For Cc1ccc2c(c1)c(=O)c(C(=O)O)cn2C the results were Pf apPOL inh -3 and mHTT-CaM PPI inh -5.
Cc1ccc(/C=C2\C(=O)Nc3ccc(Br)cc32)s1 was read as Pf apPOL inh -2 and mHTT-CaM PPI inh 34.
Screening Cc1ccc(C2CC(c3ccc(F)c(Br)c3)n3nnnc3N2)cc1 (configuration not stated) returned Pf apPOL inh -6 and mHTT-CaM PPI inh 61*.
For Cc1ccc(C2CC(C(F)(F)F)n3nccc3N2)s1 (configuration not stated) the results were mHTT-CaM PPI inh -11.
Screening CS(=O)(=O)N1CCc2cc(NC(=O)c3cccc(Br)c3)ccc21 returned Pf apPOL inh -7 and mHTT-CaM PPI inh 4.
`COc1ccc(C(=O)N2N=C(c3ccc(Br)cc3)CC2(O)C(F)(F)F)cc1` (configuration not stated) gave Pf apPOL inh 2 and mHTT-CaM PPI inh 24.
COCC(=O)Nc1ccc(S(=O)(=O)Nc2nccc(C)n2)cc1 was read as Pf apPOL inh -9 and mHTT-CaM PPI inh -2.
For CCOc1ccccc1C1CC(c2ccc(Cl)c(Cl)c2)Nc2nc(N)nn21 (configuration not stated) the results were Pf apPOL inh -3 and mHTT-CaM PPI inh 100*.
Cc1cc(C)cc(C(=O)N2CCCC(C(=O)NCCc3ccccc3)C2)c1 (configuration not stated) was read as Pf apPOL inh 0 and mHTT-CaM PPI inh 3.
`O=C1CCN(CCc2ccccc2)CCN1CCSc1ccc(Br)cc1` gave Pf apPOL inh -9 and mHTT-CaM PPI inh 53*.
CC1CCC(C(=O)NC2CCc3[nH]c4ccc(Br)cc4c3C2)CC1 (configuration not stated) was read as Pf apPOL inh -6 and mHTT-CaM PPI inh 97*.
For O=C1N=C(N2CCOCC2)S/C1=C\C1=Cc2ccccc2OC1 the results were mHTT-CaM PPI inh 45.
Screening COc1ccc(-c2c([C@H]3[C@@H]4C=CCC[C@@]4(C)C(=O)N3Cc3ccccc3)ccc3ccccc23)cc1OC returned Pf apPOL inh 1 and mHTT-CaM PPI inh 100*.
`CC(C)(C)c1ccc(/C=C2\C(=O)Nc3ccc(Br)cc32)cc1` gave Pf apPOL inh -7 and mHTT-CaM PPI inh 90*.
Screening CCc1nc(C2CCCN(C(=O)Cc3c[nH]c4ccccc34)C2)n[nH]1 (configuration not stated) returned Pf apPOL inh 12 and mHTT-CaM PPI inh 61*.
Screening CC(=O)Oc1ccc2c(=O)c(Oc3ccccc3)coc2c1 returned Pf apPOL inh -7 and mHTT-CaM PPI inh 20.
COc1nc(F)c(F)c(Oc2ccc(C)cc2)c1F was read as Pf apPOL inh 8 and mHTT-CaM PPI inh -9.
Screening CC(=O)N1CCC2(CC1)N=C(c1ccccc1O)CC(c1ccc(Cl)cc1)N2 (configuration not stated) returned Pf apPOL inh -7 and mHTT-CaM PPI inh 28.
`NC(=O)C1CCN(C(=O)c2ccc(Cl)cc2)CC1` gave Pf apPOL inh -8 and mHTT-CaM PPI inh -3.

Screens from PubChem.
